Data on 17 compounds can be found in PubChem BioAssay (NCI).

Compounds without any hit were thinned out: in the full panel of roughly 79,000, 15% have a hit. A number with no mark means an inactive call. No stated cut-off is given here; in the data, active means growth inhibition above about 70%; inactive means the rest.

This experiment can be described thus: NCI Yeast Anticancer Drug Screen. Data for the mlh1 rad18 strain (AID 175). To be noted: S. cerevisiae mlh1 rad18 strain growth inhibition; at 50.0 µM; stronger effect = higher value. Put shortly: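 Test agents were incubated with a yeast strain of defined genotype (DNA damage repair defect). Inhibition of growth was derived by comparison with vehicle-exposed cultures.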
Take `NC(=O)c1[nH]c(/N=N/c2nc[nH]c2C(N)=O)nc1N`: the growth inhibition was 16.4%.

As for `Oc1ccc(Cl)c(O)c1`, the growth inhibition is 21.7%.

For `Cn1c(=O)c2[nH]c(NCc3ccccc3)nc2n(C)c1=O`, the growth inhibition was -0.2%.

On to `CCOC(=O)C1=C(C)NC(C)=C(C(=O)OCC)C1C`, for which the growth inhibition was -6.8%.

Regarding `COc1cccc(N(CN2C(=O)CCC2OC)C(C)=O)c1` (configuration not stated), the growth inhibition is -31.4%.

With `O=C(Nc1ccc(Cl)c(Cl)c1)Oc1ccc(Cl)cc1C(=O)Nc1ccccc1`, the growth inhibition was 37.6%.

In the case of `CCCCCc1[nH]c(=O)[nH]c(=O)c1S(=O)(=O)N1CCCCC1`, the growth inhibition is 18.2%.

Take `CC(=O)N(CN1C(=O)CCC1C(=O)O)c1ccccc1` (configuration not stated): the growth inhibition was -31.3%.

In the case of `NC(CCOCCP(=O)(O)CCC1C=CC=CC1)C(=O)O` (configuration not stated), the growth inhibition is -19.9%.

Consider `Nc1ccc([N+](=O)[O-])c2ccccc12`, for which the growth inhibition is 12.7%.

As to `Cc1ccc(C(=O)/C=C/c2ccco2)cc1`, the growth inhibition was 61.3%.

In the case of `C=CCNC(=O)NCCCC(NC(C)=O)C(=O)NCc1ccccc1` (configuration not stated), the growth inhibition was -20.6%.

Consider `O=c1c2cnc3cc(Cl)ccc3c2[nH]n1-c1ccc(Cl)cc1`, for which the growth inhibition was 2.9%.

Take `COc1ccc(-c2cc(C)n(C3OC(CO)C(O)C(O)C3O)c(=S)c2C#N)cc1` (configuration not stated): the growth inhibition was 13.7%.

`CC(=O)OC1CCC2(C)C3CCC4(C)C(C(C)CCCC(C)C)CCC4C3CC(=O)C23CC13` (configuration not stated): the growth inhibition is 17.9%.

For the compound `CCCOc1nc(N)c2cnn(C3CCCCO3)c2n1` (configuration not stated), the growth inhibition is -9.25%.

Consider `CC(=O)O[C@@H]1[C@@H](C)[C@]2(CC(c3ccoc3)OC2O)C2CCC3O[C@]3(C)[C@]2(C)[C@@H]1OC(C)=O` (some centres not stated), for which the growth inhibition is -28.4%.
